Laboratory results reported in the supplement of paper PMC10600219.
Where a name gives a salt, the structure may show the parent alone. Whole data set: some 2,800 compounds, median “cell viability relative to vehicle” near 1.1, cut for the lowest 2% near 0.19. This is one part of a sample in which the lowest values are shown more often than they occur.

system: NCI-H2228 parental; assay: cell viability relative to vehicle (fraction of vehicle); NCI-H2228 is an ALK-positive lung cancer line and DTP means drug-tolerant persister; higher = less growth inhibition; details: 100 nM; treatment time 6 days
How it was run: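 Values give cell viability as a fraction of vehicle-treated cells. Parental and drug-tolerant persister NCI-H2228 cells (persisters made with 1000 nM of a targeted drug for 13 days) were exposed in 384-well plates to the 3114-agent TargetMol anti-cancer compound library at 100 nM, with DMSO as vehicle. ATP was then read after 6 days by the CellTiter-Glo 3D Cell Viability Assay.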

SMILES	cell viability
CCNC(=O)c1cc2c(-c3cc(C(C)(C)O)ccc3Oc3c(C)cc(F)cc3C)cn(C)c(=O)c2[nH]1	0.898
C[C@H](NC(=O)CCC(F)(F)F)C(=O)N[C@@H]1C(=O)N(CCO)c2ncccc2-c2ccccc21 [Crenigacestat]	1.05
CC(C)=CCC[C@](C)(O[C@@H]1O[C@H](CO)[C@@H](O)[C@H](O)[C@H]1O)[C@H]1CC[C@]2(C)[C@@H]1[C@H](O)C[C@@H]1[C@@]3(C)CC[C@H](O[C@@H]4O[C@H](CO)[C@@H](O)[C@H](O)[C@H]4O[C@@H]4O[C@H](CO)[C@@H](O)[C@H](O)[C@H]4O)C(C)(C)[C@@H]3CC[C@]12C [Ginsenoside Rd]	1.18
C=CC(=O)Nc1ccc(CN2C(=O)N(c3cc(OC)cc(OC)c3)Cc3cnc(Nc4ccc(N5CCN(C)CC5)cc4)nc32)cc1	0.858
OC[C@H]1O[C@@H](Oc2ccc3c(c2)OC[C@H]2c4cc5c(cc4O[C@@H]32)OCO5)[C@H](O)[C@@H](O)[C@@H]1O [Trifolirhizin]	1.02
O=c1cc(N2CCOCC2)oc2c(-c3ccc4c(c3)OCCO4)csc12	1.14
Nc1ccccc1NC(=O)CCCCCCC(=O)Nc1ccccc1	1.09
Cc1c[nH]c2nc(Nc3ccc(N4CCN(C)CC4)c(F)c3)nc(-c3cccc(CC#N)c3)c12	0.777
Cc1ncc(CCCN(C)C)cc1Nc1ncc2c(n1)-c1ccc(C(F)(F)F)cc1NC(=S)C2	0.178
C=C(C)[C@@H]1CC[C@]2(C)[C@H](CC=C3[C@@H]4[C@@H](C)[C@H](C)CC[C@]4(C)CC[C@]32C)[C@@]1(C)CCC(=O)O [Roburic acid]	1.08
CC1=C[C@]2(O)O[C@@]3(CC2=C(C)C)[C@@H](C)CC[C@@H]13 [Curcumenol]	1.1
CC(=O)O[C@@H]1C[C@H](O)[C@@]23CO[C@@H](O)[C@]1(C)[C@@H]2C[C@@H](O)[C@]1(C)[C@@H]3C(=O)[C@H](OC(C)=O)[C@@]2(C)[C@H](c3ccoc3)C[C@H]3O[C@]321 [Toosendanin]	0.147
CC(=O)O[C@H]1CC(=O)OC(C)(C)[C@@H]2CC(=O)[C@]3(C)[C@H](CC[C@@]4(C)[C@@H](c5ccoc5)OC(=O)[C@H]5O[C@]543)[C@@]12C [Nomilin]	1.13
CC(C)=CCC(OC(=O)C=C(C)C)C1=CC(=O)c2c(O)ccc(O)c2C1=O (stereo not drawn) [beta, beta-dimethylacrylshikonin]	1.03
CC1(C)CC[C@]2(C(=O)O)CC[C@]3(C)C(=CC[C@@H]4[C@@]5(C)CCC(=O)C(C)(C)[C@@H]5CC[C@]43C)[C@@H]2C1 [Oleanonic Acid]	1.12
O=C(NC1CCOCC1)c1ccc(-c2cc(-c3c[nH]nc3-c3ccccn3)ccn2)cc1	1.01
O=C(Nc1c[nH]nc1-c1nc2ccc(CN3CCOCC3)cc2[nH]1)NC1CC1	0.106
COCCN1CCN(Cc2ccc(-c3n[nH]c4c3C(=O)c3c(NC(=O)NN5CCOCC5)cccc3-4)cc2)CC1	0.253
CCCCCCCCNc1cc(=O)[nH]c(=O)[nH]1	1.01
CCC(=O)Oc1ccc2c(c1)CCC1C2CCC2(C)C(OC(=O)CC)CCC12 (stereo not drawn) [17-Beta-Estradiol-3,17-Dipropionate]	1.24
CCCOc1ccc(CCc2nc3cc(-c4c(C)noc4C)ccc3n2CCN2CCOCC2)cc1 [PF-CBP1 hydrochloride]	1.06
O=C(Nc1ccc(OC(F)(F)Cl)cc1)c1cnc(N2CC[C@@H](O)C2)c(-c2cc[nH]n2)c1 [Asciminib]	1.11
NC(=O)Cc1cc[nH]n1 [1H-Pyrazole-3-acetamide]	0.268

SMILES	cell viability
CONC(=O)Nc1ccc(-c2sc3c(c2CN(C)Cc2ccccc2)c(=O)n(-c2ccccc2)c(=O)n3Cc2c(F)cccc2F)cc1 [Sufugolix]	0.979
CN1CCN(Cc2ccc(Nc3ncc(Cl)c(Nc4ccccc4S(=O)(=O)N(C)C)n3)cc2)CC1	0.0869
COc1cc(N2CCC(N3CCN(C)CC3)CC2)ccc1Nc1ncc(Cl)c(Nc2ccccc2S(=O)(=O)C(C)C)n1	0.421
CNS(=O)(=O)c1ccccc1Nc1nc(Nc2ccc(N3CCN(C)CC3)cc2OC)ncc1Cl [ALK inhibitor 2]	0.448
O=C(/C=C/c1ccc(O)cc1)C1=C(O)C(O)([C@@H]2O[C@H](CO)[C@@H](O)[C@H](O)[C@H]2O)C(O)=C([C@@H]2O[C@H](CO)[C@@H](O)[C@H](O)[C@H]2O)C1=O (some centres not stated) [Hydroxysafflor yellow A]	1.07
CCOCc1nc2c(N)nc3ccccc3c2n1CC(C)(C)O [Resiquimod]	1.06
O=C(Nc1cccc(-c2ccccc2)c1)OC1CCCCC1	1.01
COc1ccc(CCc2cc(OC)c(OC)c(OC)c2)cc1O [Erianin]	0.335
CCNC(=O)c1noc(-c2cc(C(C)C)c(O)cc2O)c1-c1ccc(CN2CCOCC2)cc1 [Luminespib]	0.0552
CCNC(=O)c1noc(-c2cc(Cl)c(O)cc2O)c1-c1ccc(OC)cc1	0.237
O=C(Nc1ccc(CN2CCOCC2)cc1)c1ccc(-c2cccc(Cl)c2)o1	0.775
CC1(C)CC[C@]2(C(=O)O)CC[C@]3(C)C(=CC[C@@H]4[C@@]5(C)CC[C@H](O[C@@H]6O[C@H](C(=O)O)[C@@H](O)[C@H](O[C@@H]7OC[C@@H](O)[C@H](O)[C@H]7O)[C@H]6O)C(C)(C)[C@@H]5CC[C@]43C)[C@@H]2C1 [Momordin Ic]	1.1
C[C@@]1(CO)C[C@@H](O)C[C@@]2(C)[C@@H]3CC[C@](C)([C@@H](O)CO)C=C3CC[C@H]12 [Kirenol]	1.1
Cc1c(CN2CCN(c3cccc(C(F)(F)F)c3)CC2)cc(-c2ccccc2)n1NC(=O)c1ccncc1 [Sudoterb free base]	1.05
Cc1ccc([N+](=O)[O-])cc1S(=O)(=O)N(C)/N=C/c1cnc2ccc(Br)cn12 [PIK-75  hydrochloride]	0.153
Cc1ccc([N+](=O)[O-])cc1S(=O)(=O)N(C)/N=C/c1cnc2ccc(Br)cn12	0.165
Cc1ccccc1C(C(=O)NC1CCCCC1)N(C(=O)Cn1cnc2ccccc21)c1cccc(F)c1 (configuration not stated)	1.19
CCC(=O)Nc1cccc(Oc2nc(Nc3ccc(N4CCN(C)CC4)cc3OC)ncc2Cl)c1	1.22
CN1CCN(c2ccc(OC(F)(F)F)c(Nc3ncc4c(n3)-c3c(c(C(N)=O)nn3CCO)CC4)c2)CC1	0.168
C=CC(=O)Nc1cccc(Oc2nc(Nc3ccc(N4CCN(C)CC4)cc3OC)ncc2Cl)c1	1.19
CCCCc1nc2ccc(NC(=O)NC3CCCCC3)cc2n1Cc1ccc(-c2ccccc2C(=O)O)cc1	1.08
Cc1cc2cc(Oc3ccnc(Nc4cccc(CS(=O)(=O)NCCN(C)C)c4)n3)ccc2[nH]1 [Sulfatinib]	1.03
CN(Cc1cnc2nc(N)nc(N)c2n1)c1ccc(C(=O)N[C@@H](CCC(=O)O)C(=O)O)cc1 [Methotrexate]	0.375

SMILES	cell viability
Nc1nc(=O)c2c([nH]1)NCC(CNc1ccc(C(=O)N[C@@H](CCC(=O)O)C(=O)O)cc1)N2C=O (some centres not stated) [Calcium folinate]	1.08
Cc1nc(=O)c2cc(CN(C)c3ccc(C(=O)N[C@@H](CCC(=O)O)C(=O)O)s3)ccc2[nH]1 [Raltitrexed]	0.151
COc1cc(/C=C/CO)cc(OC)c1O[C@@H]1O[C@H](CO)[C@@H](O)[C@H](O)[C@H]1O [eleutheroside-b]	1.13
CCCCNNC(=O)c1ccc(-c2cccc(F)c2F)cc1	1.03
COc1cc(/C=C/C(=O)NCCn2c(C(F)(F)F)cc3ccccc32)cc(OC)c1OC	1.05
COc1cc(CCC(=O)CC(=O)CCc2ccc(O)c(OC)c2)ccc1O [Tetrahydro Curcumin]	1.03
CS(=O)(=O)Nc1cc(-c2ccc3ncnc(Nc4ccc(F)c(Cl)c4)c3c2)cnc1Cl	1.08
CCCS(=O)(=O)Nc1ccc(F)c(C(=O)c2c[nH]c3ncc(-c4ccc(Cl)cc4)cc23)c1F [Vemurafenib]	1.2
COc1ncc(-c2ccc3nccc(-c4ccnnc4)c3c2)cc1NS(=O)(=O)c1ccc(F)cc1F [Omipalisib]	0.148
CO[C@@H](C)Cn1c(=O)n(C)c2cnc3ccc(-c4cncc(C(C)(C)O)c4)cc3c21	0.412
O=C(O)c1c[nH]c2cc(Cl)c(-c3ccc(C4(O)CCC4)cc3)cc12	1.09
C/C=C1\NC(=O)[C@H]2CSSCC/C=C/[C@H](CC(=O)N[C@H](C(C)C)C(=O)N2)OC(=O)[C@H](C(C)C)NC1=O [Romidepsin]	0.0515
CCN(CC)CCNc1ccc(C)c2sc3ccccc3c(=O)c12 [Lucanthone]	0.956
COCC[n+]1c2c(n(Cc3cnccn3)c1C)C(=O)c1ccccc1C2=O	0.0796
COc1ccc(S(=O)(=O)Nc2ccccc2C=Cc2ccncc2)cc1	0.238
C[C@@H]1O[C@@H](O[C@@H]2[C@@H](O)[C@H](OCCc3ccc(O)c(O)c3)O[C@H](CO)[C@H]2OC(=O)/C=C/c2ccc(O)c(O)c2)[C@H](O)[C@H](O)[C@H]1O [Verbascoside]	1.03
CN(C(=O)CNC(=O)/C=C/c1cccc(Cl)c1)C1CCS(=O)(=O)CC1	0.834
O=C(CNc1ccc2ccccc2c1)N/N=C/c1cc(Br)c(O)c(Br)c1O	1.05
COC(=O)C1=CO[C@@H](O[C@@H]2O[C@H](CO)[C@@H](O)[C@H](O)[C@H]2O)[C@H]2[C@@H]1[C@H](O)C[C@]2(C)OC(C)=O [8-O-Acetylshanzhiside methyl ester]	0.898
OCC1(O)COc2cc(O)ccc2-c2cc(O)c(O)cc2C1 (configuration not stated) [Protosappanin B]	1.04
O=c1cc(-c2ccc(O)c(-c3c(O)cc(O)c4c(=O)cc(-c5ccc(O)cc5)oc34)c2)oc2cc(O)cc(O)c12 [Amentoflavone]	1.08
